From article PMC7862700, “An all-to-all approach to the identification of sequence-specific readers for epigenetic DNA modifications on cytosine”

What was measured:
Assay in all cases: DAPPL (digital affinity profiling via proximity ligation, sequencing); 10 mM Tris-HCl pH 7.5, 50 mM NaCl, 1 mM DTT, 4% glycerol, room temperature, 30 min; GST-TFs on glutathione beads, 16-mer random dsDNA library, 0.1% formaldehyde crosslink after washing; high values mean tight binding
Settings in all cases: protein: recombinant; tags: N-terminal GST; dsDNA, one strand shown
FLI1 = biological target: T1, FLI1 (Homo sapiens, UniProt Q01543 1-452)
T1 sequence: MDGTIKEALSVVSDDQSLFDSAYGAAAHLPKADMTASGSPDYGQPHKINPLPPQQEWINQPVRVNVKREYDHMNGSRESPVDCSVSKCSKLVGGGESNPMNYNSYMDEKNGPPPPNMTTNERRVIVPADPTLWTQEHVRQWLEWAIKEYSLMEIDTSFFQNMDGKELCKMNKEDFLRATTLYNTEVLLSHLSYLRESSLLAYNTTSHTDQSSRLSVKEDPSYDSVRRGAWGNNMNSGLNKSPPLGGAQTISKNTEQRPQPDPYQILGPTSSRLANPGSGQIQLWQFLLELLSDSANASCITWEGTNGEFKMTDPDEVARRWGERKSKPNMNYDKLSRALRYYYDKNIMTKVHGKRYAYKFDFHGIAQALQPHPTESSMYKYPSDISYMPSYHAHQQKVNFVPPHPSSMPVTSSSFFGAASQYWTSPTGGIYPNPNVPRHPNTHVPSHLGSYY
Method in brief: (§1)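 Sequencing on an Illumina NextSeq500 followed washing, crosslinking with 0.1% formaldehyde, proximity ligation (BsaI/T4 ligase, 1 h, 37 °C) and PCR amplification of pools that had been incubated for 30 min at room temperature with 200 nmole of a random double-stranded 16-mer DNA library in Tris/NaCl/DTT/glycerol buffer. Each pool held DNA-barcoded human transcription factors, expressed in yeast as GST fusions and captured on glutathione beads, plus a tag-only sample. Binding signal is a hexamer's read frequency for a factor divided by its frequency in the tag-only sample.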

ELK1 = biological target: T2, ELK1 (Homo sapiens, UniProt P19419 1-428)
T2 sequence: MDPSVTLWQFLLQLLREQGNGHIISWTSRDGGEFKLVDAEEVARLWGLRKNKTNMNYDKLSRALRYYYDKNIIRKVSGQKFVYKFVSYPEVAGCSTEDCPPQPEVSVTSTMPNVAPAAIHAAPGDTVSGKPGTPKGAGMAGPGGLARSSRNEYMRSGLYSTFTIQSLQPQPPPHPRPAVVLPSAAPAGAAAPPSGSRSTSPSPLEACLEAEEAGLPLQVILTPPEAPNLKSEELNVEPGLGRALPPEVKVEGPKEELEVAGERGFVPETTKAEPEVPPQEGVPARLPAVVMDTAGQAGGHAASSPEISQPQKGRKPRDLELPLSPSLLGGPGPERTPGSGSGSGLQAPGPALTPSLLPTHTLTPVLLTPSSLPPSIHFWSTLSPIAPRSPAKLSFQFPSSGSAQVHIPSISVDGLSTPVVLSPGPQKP
Method in brief: as §1

GABPA = biological target: T3, GABPA (Homo sapiens, UniProt Q06546 1-454)
T3 sequence: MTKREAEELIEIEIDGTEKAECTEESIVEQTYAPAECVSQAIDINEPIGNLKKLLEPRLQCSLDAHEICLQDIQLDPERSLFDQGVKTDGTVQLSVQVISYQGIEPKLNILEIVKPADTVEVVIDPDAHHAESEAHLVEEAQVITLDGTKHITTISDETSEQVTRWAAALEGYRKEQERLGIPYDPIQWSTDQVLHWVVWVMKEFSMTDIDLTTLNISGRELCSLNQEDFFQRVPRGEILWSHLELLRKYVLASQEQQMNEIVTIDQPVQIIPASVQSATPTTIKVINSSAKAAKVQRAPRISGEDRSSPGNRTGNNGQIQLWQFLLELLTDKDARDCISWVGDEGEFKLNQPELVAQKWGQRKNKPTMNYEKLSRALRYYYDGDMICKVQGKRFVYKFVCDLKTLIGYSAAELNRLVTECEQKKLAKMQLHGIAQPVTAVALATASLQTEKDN
Method in brief: as §1

ERG = biological target: T4, ERG (Homo sapiens, UniProt P11308 1-479)
T4 sequence: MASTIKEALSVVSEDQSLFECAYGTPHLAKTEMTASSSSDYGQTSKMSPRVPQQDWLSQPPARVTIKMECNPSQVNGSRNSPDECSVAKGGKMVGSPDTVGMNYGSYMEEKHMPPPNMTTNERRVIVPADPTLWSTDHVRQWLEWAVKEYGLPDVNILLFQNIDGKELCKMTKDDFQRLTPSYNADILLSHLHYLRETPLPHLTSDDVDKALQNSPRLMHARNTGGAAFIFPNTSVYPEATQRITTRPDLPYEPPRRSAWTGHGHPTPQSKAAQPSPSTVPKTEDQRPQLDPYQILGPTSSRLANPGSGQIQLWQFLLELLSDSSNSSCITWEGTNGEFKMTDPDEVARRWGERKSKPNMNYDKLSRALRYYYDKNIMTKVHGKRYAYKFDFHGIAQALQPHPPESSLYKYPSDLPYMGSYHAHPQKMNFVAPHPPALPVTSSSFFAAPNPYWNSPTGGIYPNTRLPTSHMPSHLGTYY
Method in brief: as §1

ELF1 = ELF1 (Homo sapiens, UniProt P32519 1-619)
Sequence of ELF1 (P32519 whole entry): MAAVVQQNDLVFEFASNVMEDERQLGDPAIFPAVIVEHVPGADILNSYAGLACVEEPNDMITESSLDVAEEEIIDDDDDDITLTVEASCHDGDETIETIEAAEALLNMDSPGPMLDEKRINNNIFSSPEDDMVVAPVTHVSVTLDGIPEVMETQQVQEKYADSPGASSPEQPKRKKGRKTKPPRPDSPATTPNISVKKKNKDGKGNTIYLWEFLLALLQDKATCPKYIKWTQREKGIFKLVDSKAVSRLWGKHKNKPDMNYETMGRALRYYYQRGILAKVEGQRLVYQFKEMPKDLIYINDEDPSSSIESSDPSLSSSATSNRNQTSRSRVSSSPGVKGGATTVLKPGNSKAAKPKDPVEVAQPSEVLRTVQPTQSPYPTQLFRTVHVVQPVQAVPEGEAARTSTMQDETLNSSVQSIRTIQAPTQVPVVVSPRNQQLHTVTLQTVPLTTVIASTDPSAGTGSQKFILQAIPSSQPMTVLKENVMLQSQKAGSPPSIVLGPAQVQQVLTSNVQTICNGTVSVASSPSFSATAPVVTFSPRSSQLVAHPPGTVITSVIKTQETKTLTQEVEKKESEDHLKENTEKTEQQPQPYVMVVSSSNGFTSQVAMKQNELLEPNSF
Method in brief: as §1

EHF = biological target: T5, EHF (Homo sapiens, UniProt Q9NZC4 1-300)
T5 sequence: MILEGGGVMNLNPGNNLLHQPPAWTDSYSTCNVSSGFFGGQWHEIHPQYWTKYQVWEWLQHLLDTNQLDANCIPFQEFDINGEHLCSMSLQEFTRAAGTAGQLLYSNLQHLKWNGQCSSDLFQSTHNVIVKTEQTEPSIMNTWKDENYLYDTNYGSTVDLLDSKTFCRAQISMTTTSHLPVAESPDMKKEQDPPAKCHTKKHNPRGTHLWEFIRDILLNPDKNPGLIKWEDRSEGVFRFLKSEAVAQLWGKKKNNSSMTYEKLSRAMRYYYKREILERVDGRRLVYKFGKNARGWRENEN
Method in brief: as §1

SPI1 = SPI1 (Homo sapiens, UniProt P17947 1-270)
Method in brief: as §1

SPIB = SPIB (Homo sapiens, UniProt Q01892 1-262)
Sequence of SPIB (Q01892 whole entry): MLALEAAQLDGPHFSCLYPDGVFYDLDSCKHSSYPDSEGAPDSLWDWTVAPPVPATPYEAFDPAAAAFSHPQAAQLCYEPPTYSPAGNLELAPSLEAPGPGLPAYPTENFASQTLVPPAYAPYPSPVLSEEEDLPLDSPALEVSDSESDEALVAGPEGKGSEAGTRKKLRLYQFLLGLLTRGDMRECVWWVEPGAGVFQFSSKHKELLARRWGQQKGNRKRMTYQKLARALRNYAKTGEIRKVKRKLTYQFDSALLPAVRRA
Method in brief: as §1

ELK3 = biological target: T6, ELK3 (Homo sapiens, UniProt P41970 1-407)
T6 sequence: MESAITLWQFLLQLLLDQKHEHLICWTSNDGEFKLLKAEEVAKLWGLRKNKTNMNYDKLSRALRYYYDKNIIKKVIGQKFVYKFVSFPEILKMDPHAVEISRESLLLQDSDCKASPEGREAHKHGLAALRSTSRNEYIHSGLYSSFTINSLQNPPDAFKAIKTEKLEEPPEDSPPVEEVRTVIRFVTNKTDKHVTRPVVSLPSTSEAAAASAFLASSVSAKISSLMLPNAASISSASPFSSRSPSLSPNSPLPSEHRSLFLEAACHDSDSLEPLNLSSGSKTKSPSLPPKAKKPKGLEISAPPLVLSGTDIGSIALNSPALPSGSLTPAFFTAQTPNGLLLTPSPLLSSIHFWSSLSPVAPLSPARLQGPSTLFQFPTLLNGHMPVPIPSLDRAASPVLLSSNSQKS
Method in brief: as §1

For CTGATA, the binding signal (FLI1) was 1.15 fold enrichment (6-mer frequency, TF over GST control), the binding signal (ELK1) was 1.17 fold enrichment (6-mer frequency, TF over GST control) and the binding signal (GABPA) was 1.27 fold enrichment (6-mer frequency, TF over GST control). For the same sequence, the binding signal (ERG) was 1.1 fold enrichment (6-mer frequency, TF over GST control), the binding signal (ELF1) was 1.21 fold enrichment (6-mer frequency, TF over GST control) and the binding signal (EHF) was 1.26 fold enrichment (6-mer frequency, TF over GST control). The binding signal (SPI1) was 1.28 fold enrichment (6-mer frequency, TF over GST control), the binding signal (SPIB) was 1.32 fold enrichment (6-mer frequency, TF over GST control) and the binding signal (ELK3) was 1.24 fold enrichment (6-mer frequency, TF over GST control).
